The nature of experiment [1]: resazurin metabolic signal in HepG2 cells – cell-based, resazurin fluorescence, 24 h, PK04 Diversity Set, profiling panel (AID 1172). As to conditions: HepG2 viability, higher = more signal.
The nature of experiment [2]: budding yeast growth changes without added modifier – OD600, strain BY4716, 24 h, basal condition, primary screen (AID 1173). The settings on record: S. cerevisiae BY4716 growth, OD600, 24 h; higher = more signal, called active from +8 up or from −8 down.
Experiment [3] can be described thus: viability profiling in MM1S myeloma cells – cell-based, resazurin fluorescence, basal, 24 h, PK04 Diversity Set, profiling panel (AID 1174).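 Note: MM1S multiple myeloma cell line.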 As to conditions: higher = more signal, called active from +8 up or from −8 down.
The target of experiment [4] is Dihydroorotate dehydrogenase (quinone), mitochondrial (Plasmodium falciparum (isolate 3D7)) (UniProt Q08210). Description: inhibition of P. falciparum DHODH – biochemical, C-terminal His tag, absorbance 600 nm, primary screen (AID 1175).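 Note: recombinant parasite enzyme with a five histidine tag at its C terminus.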 As to conditions: PfDHODH enzyme, DCIP absorbance 600 nm; higher = more signal, called active from +8 up or from −8 down.
Experiment [5] is described as follows: inhibition of PAO1 biofilm formation – strain PAO1, LB-PBS medium, absorbance 600 nm, primary screen (AID 1176). The settings on record: P. aeruginosa PAO1 growth/biofilm, A600, 12 h; higher = more signal.
Experiment [6] is described as follows: growth modulation of vineyard yeast isolate – strain RM11-1a, OD600, basal, 24 h, primary screen (AID 1177).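 Note: cultures grown under basal conditions with no added stressor.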 The settings on record: S. cerevisiae RM11-1a growth, OD600, 24 h; higher = more signal, called active from +8 up or from −8 down.
The nature of experiment [7]: growth of efflux-deficient E. coli DRC39 – strain DRC39, OD650, 24 h, E. coli filamentation inducers, primary screen (AID 1178).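 Note: growth measured as culture turbidity by optical density at 650 nm.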 The settings on record: E. coli DRC39 acrAB, higher = more signal, called active from +8 up or from −8 down.
A short description of experiment [8]: growth of efflux-deficient E. coli DRC39 – strain DRC39, OD650, 48 h, E. coli filamentation inducers, primary screen (AID 1179).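 Note: screen aims at cell division blockers that make cells filament.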 As to conditions: E. coli DRC39 delta-acrAB growth, higher = more signal, called active from +8 up or from −8 down.
Experiment [9] can be described thus: viability profiling in RPMI8226 myeloma cells – cell-based, resazurin fluorescence, basal, 24 h, PK04 Diversity Set, profiling panel (AID 1180).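 Note: RPMI8826 multiple myeloma cell line at 5000 cells per well.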 The settings on record: higher = more signal.
Experiment [10] concerns the target E3 ubiquitin-protein ligase XIAP (Homo sapiens) (UniProt P98170). Description: small molecules binding XIAP protein – biophysical, small-molecule microarray, fluorescence 635 nm, primary screen (AID 1181).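 Note: score merges 667 nm emission and signal to noise over triplicate slides.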 The settings on record: higher = more signal.
The test system of experiment [11] is XIP peptide (Xip251-270) binding. Put plainly: XIP fragment 251-270 binding compounds – biochemical, small-molecule microarray, fluorescence 635/667 nm, 0.1 µg/mL protein, primary screen (AID 1182). The settings on record: fluorescent protein binding, 635 nm, higher = more signal, called active from +8 up or from −8 down.
In another experiment the test system is XIP peptide (Xip251-270). Put plainly: compounds binding XIP fragment 251-270 – biochemical, small-molecule microarray, fluorescence 635/667 nm, 0.5 µg/mL protein, primary screen (AID 1183). The settings on record: fluorescence 635 nm, higher = more signal.
Experiment [12] is described as follows: blood-stage malaria parasite viability loss – strain 3D7, DAPI fluorescence, 100 nL, primary screen (AID 1184).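 Note: parasites grown inside human red blood cells in medium with human serum.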 The settings on record: P. falciparum 3D7 growth, 3 d, higher = more signal.
In experiment [13] the target is Homeobox protein Hox-A13 (Mus musculus) (UniProt Q62424). Put plainly: disruptors of Hoxa13 oligonucleotide interaction – biochemical, fluorescence polarization, labeled oligonucleotide, primary screen (AID 1185). The settings on record: Hoxa13:DNA binding, 15 min, higher = more signal, called active from +8 up or from −8 down.
Experiment [14] in a line: blockers of DNA damage checkpoint Chk1 activation – imaging, HeLa, hydroxyurea, phospho-Chk1 antibody, percent positive cells, primary screen (AID 1186). The settings on record: hydroxyurea-induced phospho-Chk1 immunofluorescence imaging, higher = more signal.
Experiment [15] is described as follows: blockers of DNA damage checkpoint Chk1 activation – imaging, HeLa, hydroxyurea, phospho-Chk1 nuclear intensity, primary screen (AID 1187). The settings on record: hydroxyurea-induced phospho-Chk1 immunofluorescence imaging, higher = more signal.

The source made the active and inactive calls. Unless noted, the rule behind the calls is not given here.

For nine compounds, z-score and composite z-score results are on record in PubChem BioAssay.

Homeobox protein Hox-A13 (Mus musculus), sequence (Q62424 whole entry, looked up): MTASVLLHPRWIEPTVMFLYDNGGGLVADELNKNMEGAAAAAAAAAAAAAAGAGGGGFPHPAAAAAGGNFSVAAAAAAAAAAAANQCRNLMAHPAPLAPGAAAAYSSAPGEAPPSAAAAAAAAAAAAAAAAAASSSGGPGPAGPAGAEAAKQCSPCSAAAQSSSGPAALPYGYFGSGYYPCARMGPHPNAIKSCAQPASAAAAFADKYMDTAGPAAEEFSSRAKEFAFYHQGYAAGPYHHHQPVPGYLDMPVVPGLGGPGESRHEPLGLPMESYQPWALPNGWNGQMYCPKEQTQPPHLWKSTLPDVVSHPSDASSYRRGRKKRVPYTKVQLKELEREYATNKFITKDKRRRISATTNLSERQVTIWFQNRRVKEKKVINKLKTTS
Dihydroorotate dehydrogenase (quinone), mitochondrial (Plasmodium falciparum (isolate 3D7)), sequence (Q08210 whole entry, looked up): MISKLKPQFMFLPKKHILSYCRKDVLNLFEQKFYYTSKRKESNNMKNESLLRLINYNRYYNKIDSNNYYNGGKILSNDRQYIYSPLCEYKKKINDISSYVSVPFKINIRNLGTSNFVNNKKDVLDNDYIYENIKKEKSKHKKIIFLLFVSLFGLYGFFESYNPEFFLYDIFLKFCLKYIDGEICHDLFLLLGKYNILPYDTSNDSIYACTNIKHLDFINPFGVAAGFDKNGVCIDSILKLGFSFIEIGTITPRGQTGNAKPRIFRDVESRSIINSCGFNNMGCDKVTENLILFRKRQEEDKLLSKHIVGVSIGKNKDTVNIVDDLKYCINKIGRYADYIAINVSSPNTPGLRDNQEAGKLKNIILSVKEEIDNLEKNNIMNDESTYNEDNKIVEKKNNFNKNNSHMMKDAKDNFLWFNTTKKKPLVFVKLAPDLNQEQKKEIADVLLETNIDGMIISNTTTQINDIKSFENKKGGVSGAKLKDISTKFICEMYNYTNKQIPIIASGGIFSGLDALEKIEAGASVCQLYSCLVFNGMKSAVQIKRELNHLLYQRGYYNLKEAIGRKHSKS
E3 ubiquitin-protein ligase XIAP (Homo sapiens), sequence (P98170 whole entry, looked up, the tested form may be a part): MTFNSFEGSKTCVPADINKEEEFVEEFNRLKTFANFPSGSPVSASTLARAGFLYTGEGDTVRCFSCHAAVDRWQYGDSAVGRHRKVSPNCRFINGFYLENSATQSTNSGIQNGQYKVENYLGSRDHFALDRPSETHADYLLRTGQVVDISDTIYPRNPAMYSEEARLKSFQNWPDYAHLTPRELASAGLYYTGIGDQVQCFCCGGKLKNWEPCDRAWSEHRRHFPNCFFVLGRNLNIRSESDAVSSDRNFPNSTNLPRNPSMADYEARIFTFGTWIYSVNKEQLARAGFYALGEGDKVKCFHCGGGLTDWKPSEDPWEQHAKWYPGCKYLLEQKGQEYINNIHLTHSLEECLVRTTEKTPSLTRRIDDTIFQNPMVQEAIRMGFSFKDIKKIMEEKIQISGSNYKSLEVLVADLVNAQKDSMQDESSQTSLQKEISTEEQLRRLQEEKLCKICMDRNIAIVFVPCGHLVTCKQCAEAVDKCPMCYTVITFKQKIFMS

With `[N-]=[N+]=NCc1ccccc1[C@H]1OC(c2ccc(OCCCO)cc2)=N[C@@]1(Cc1ccccc1N=[N+]=[N-])C(=O)NCC(O)CO` (some centres undefined), the z-score in [1] was -0.144; in [2], -1.39 (inactive); in experiment [3], -0.898 (inactive); in experiment [5] it was 0.758 (inactive); in experiment [6], 0.313 (inactive); in experiment [7], -0.0245 (inactive). Also, the z-score in experiment [8] is -0.188 (inactive); in [9] it was -1.06; in [12] it was -2.31; in experiment [13] it was -4.17 (inactive); in [14], -0.266 (inactive); in experiment [15] it was 0.0665 (inactive). For the same compound, the composite z-score in experiment [4] was -0.407 (inactive); in [10], 0.133; in experiment [11] it was 0.665 (inactive); in the experiment on XIP peptide (Xip251-270), 0.603.
Regarding `[N-]=[N+]=Nc1ccccc1[C@H]1OC(c2ccc(OCCCO)cc2)=N[C@@]1(Cc1ccccc1)C(=O)NCCN1CCOCC1`, the z-score was -0.564 in experiment [1]; -2.44 (inactive) in experiment [2]; -1.5 (inactive) in experiment [3]; 0.314 (inactive) in experiment [5]; 0.964 (inactive) in [6]; 2.03 (inactive) in experiment [7]. Moreover, the z-score in experiment [8] was 0.627 (inactive); in [9], -1.74; in experiment [12], -2.18; in [13], -2.71 (inactive); in experiment [14], -0.116 (inactive); in [15], 0.205 (inactive). Besides, the composite z-score is 0.73 (inactive) in experiment [4], 0.643 in [10], 0.0125 (inactive) in [11] and 0.83 with XIP peptide (Xip251-270).
For `CCOC(=O)C[C@H]1[C@H](OC(=O)c2ccc(C(=O)c3ccccc3)cc2)[C@@H](NC(=O)c2ccc(-c3ccccc3)cc2)c2cc(OCCCO)ccc2N1C(=O)Cc1ccc(OC)cc1`, the z-score in experiment [1] is 0.247; in experiment [2] it was 0.401 (inactive); in [3], -0.176 (inactive); in experiment [5] it was -0.358 (inactive); in [6], 0.225 (inactive); in experiment [7] it was -0.224 (inactive). The z-score was 0.424 (inactive) in experiment [8]; -0.0952 in [9]; -0.75 in experiment [12]; -1.41 (inactive) in [13]; 0.0183 (inactive) in [14]; 0.25 (inactive) in experiment [15]. Moreover, the composite z-score in [4] is 0.25 (inactive); in experiment [10], -0.0994; in experiment [11], -0.555 (inactive); in the experiment on XIP peptide (Xip251-270) it was -0.187.
Turning to `C=CCC(OC(C)=O)[C@@H]1[C@@H](N(Cc2ccc(-c3cccc(C(F)(F)F)c3)o2)C(=O)Cc2ccc(OC)cc2)c2cc(OCCCO)ccc2N1C(=O)c1ccc(-c2ccccc2)cc1` (some centres undefined), the z-score was -1.35 in experiment [1]; -0.0331 (inactive) in [2]; -0.0666 (inactive) in [3]; -0.24 (inactive) in experiment [5]; 0.0869 (inactive) in [6]; -0.165 (inactive) in experiment [7]. The z-score in experiment [8] is -0.555 (inactive); in experiment [9], -0.197; in [12] it was -2.78; in experiment [13], -1.67 (inactive); in [14] it was 0.152 (inactive); in experiment [15], 0.463 (inactive). In addition, the composite z-score in [4] was 0.821 (inactive); in [10], 0.125; in [11], 0.169 (inactive); in the experiment on XIP peptide (Xip251-270) it was -0.0425.
In the case of `CCOC(=O)[C@@H]1CCCCN1C(=O)C(=O)OC`, the z-score in experiment [1] is -0.165; in experiment [2] it was 0.016 (inactive); in [3] it was -0.05 (inactive); in [5] it was -0.255 (inactive); in experiment [6] it was 0.245 (inactive); in experiment [7], -0.26 (inactive). Besides, the z-score is -0.253 (inactive) in [8]; -0.64 in [9]; 1.99 in experiment [12]; 0.731 (inactive) in experiment [13]; 0.284 (inactive) in experiment [14]; -0.0933 (inactive) in [15]. The composite z-score in [4] was 0.0044 (inactive); in experiment [10], 0.269; in experiment [11] it was 0.636 (inactive); in the experiment on XIP peptide (Xip251-270) it was 0.271.
For the compound `C#CCN(Cc1ccccc1Br)[C@H](/C=C/c1ccccc1)[C@@H](O)Cc1ccccc1`, the z-score in [1] is 1.71; in experiment [2], 0.31 (inactive); in [3], -0.309 (inactive); in [5] it was -0.0825 (inactive); in experiment [6] it was 1.05 (inactive); in experiment [7], 1.84 (inactive). The z-score in [8] was 1.24 (inactive); in experiment [9] it was -0.971; in [12], -0.717; in experiment [13], -0.384 (inactive); in experiment [14] it was -0.162 (inactive); in experiment [15] it was 0.103 (inactive). Further, the composite z-score in [4] was 0.342 (inactive); in [10] it was -0.0559; in experiment [11] it was -0.368 (inactive); in the experiment with XIP peptide (Xip251-270) it was -0.115.
On to `O=C1NC(=O)C2C1C=CC(C(O)c1ccco1)N2Nc1ccc(Cl)cc1Cl` (centres undefined), for which the z-score in experiment [1] was -2.04; in [2], -17 (active); in experiment [3], -1.41 (inactive); in [5], 0.711 (inactive); in [6], -5.34 (inactive); in experiment [7] it was -0.725 (inactive). Besides, the z-score in experiment [8] was -1.86 (inactive); in experiment [9], -1.28; in [12], -0.461; in [13], -5.4 (inactive); in [14], 0.54 (inactive); in [15] it was 0.408 (inactive). The composite z-score is 0.893 (inactive) in [4], 0.257 in [10], -0.101 (inactive) in experiment [11] and 0.634 in the experiment with XIP peptide (Xip251-270).
With `CCCNC(=O)[C@@]1(C)c2ccccc2C(=O)N(c2ccc(C)cn2)[C@H]1c1ccc(CO)cc1`, the z-score in [1] is -0.112; in [2], -0.397 (inactive); in experiment [3] it was 0.268 (inactive); in [5] it was 0.484 (inactive); in [6], -0.306 (inactive); in experiment [7] it was -0.398 (inactive). Also, the z-score is -0.586 (inactive) in [8]; -0.388 in [9]; 1.01 in [12]; -1.63 (inactive) in experiment [13]; 0.0068 (inactive) in [14]; -0.172 (inactive) in experiment [15]. Besides, the composite z-score is -0.281 (inactive) in experiment [4], -0.127 in [10], 0.635 (inactive) in experiment [11] and 0.386 in the experiment with XIP peptide (Xip251-270).
Turning to `Cc1cc(C)c(C(O)C2C=CC3C(=O)N(c4ccccc4)C(=O)C3N2Nc2ccccc2F)c(C)c1` (centres undefined), the z-score in experiment [1] is 0.485; in [2] it was 2.01 (inactive); in experiment [3], -0.371 (inactive); in experiment [5] it was 0.971 (inactive); in experiment [6], 1.56 (inactive); in experiment [7], -0.47 (inactive). Besides, the z-score is -0.439 (inactive) in experiment [8]; -0.527 in experiment [9]; -0.286 in experiment [12]; -1.39 (inactive) in experiment [13]; 0.153 (inactive) in experiment [14]; -0.0495 (inactive) in [15]. For the same compound, the composite z-score is 1.03 (inactive) in [4], 0.127 in [10], -0.121 (inactive) in [11] and 0.863 in the experiment with XIP peptide (Xip251-270).
